Experimental data: the supplement of paper PMC6555819

Tests used:
Test in all cases: PBM binding z-score (relative to random genomic background probes); higher = stronger binding; sequences stand for … in GC…GCGATTGACAGCGTAGAATGAAGG
[1] = test system: RARb homodimer (NR concentration 270 nM)
In short: (§1)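 On custom Agilent 4×180K arrays, double-stranded probes with 34-nt variable regions carried direct-repeat seeds, single-nucleotide variants, half-site ablations or random human genomic background. Ligand-free nuclear receptor dimers were applied for 1 h, and binding was read with antibodies against each partner (one per run). Binding z-scores come from regression-normalized fluorescence, with the random background probes as reference.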

[2] = test system: RARg:RXRa (NR concentration 270 nM, RXRa partner concentration 90 nM)
In short: as §1

[3] = test system: RARg homodimer (NR concentration 270 nM)
In short: as §1

[4] = test system: RXRa DBDmut IVT, anti-RXR (DBD mutation: RXRa K156A/R161A, NR concentration 90 nM)
In short: as §1

[5] = test system: RXRa homodimer (NR concentration 180 nM)
In short: as §1

[6] = test system: THRa:RXRa (NR concentration 90 nM, RXRa partner concentration 90 nM)
In short: as §1

[7] = test system: THRa homodimer (NR concentration 90 nM)
In short: as §1

[8] = test system: VDR homodimer (NR concentration 270 nM)
In short: as §1

Sequence | PBM binding z-score [1] | PBM binding z-score [2] | PBM binding z-score [3] | PBM binding z-score [4] | PBM binding z-score [5] | PBM binding z-score [6] | PBM binding z-score [7] | PBM binding z-score [8]
CTCGAAAGGTTGGTTGAGGTGAGTATACGGATAA | 1.12 | 0.599 | 0.684 | 0.251 | 0.502 | 4.42 | 1.82 | 0.513
CCTAGCAGGCCAATCTGTGTCACTCAAGGCTTGA | 0.114 | -0.172 | 0.279 | 0.249 | -0.389 | 0.791 | -0.64 | -0.327
ATCGAAAGGTCGTGAGGTGAGGATACAGAAAGGC | 3.16 | 4.81 | 3.99 | 1.31 | 5.33 | 3.74 | 2.51 | 0.974
ATTCAAAGTTCACTAGGTAACGTAAGATTCAGCT | 3.66 | 4.48 | 5.35 | 4.38 | 3.58 | 2.03 | 0.474 | 4.11
GTACCAAGGTGAAGAGGTCGTTGATGAGTAGGCG | 2.46 | 3.26 | 1.79 | 0.608 | 2.65 | 2.47 | 1.09 | 2.21
ACAGACAGGAGATGAAGGTAACTCAGGCTATCAT | 0.465 | 0.0751 | 0.419 | -0.203 | -0.000835 | 1.03 | 0.773 | 0.239
TCGTATAGGTAAATGCTAGGTGAAAGTCCGATCT | 0.475 | 0.402 | 0.0931 | 1.07 | 0.407 | 1.48 | 0.325 | -0.0661
CGTCCTAGGTCATAGGAGGTCAGTGAAGACAGAT | 4.83 | 5.44 | 5.84 | 2.08 | 4.28 | 5.13 | 1.73 | 2.29
CTCGAAAGATCGGTTGAGGTGAGTATACGGATAA | -0.106 | -0.00103 | -0.0275 | -0.15 | 0.118 | 3.31 | 0.715 | -0.316
CGAACTAGGTCATTGAAAGGACAGTGAATAGTAA | 3.34 | 6.37 | 4.98 | 2.17 | 2.84 | 3.16 | 0.878 | 0.863
CCTAGCAGGCCTATCTGGGTCACTCAAGGCTTGA | 1.68 | 0.716 | 0.616 | -0.488 | 0.644 | 2.3 | 0.219 | -0.239
ACTATTAGTTGAGACTAGGGCAACCGATAGGTTG | 0.465 | 0.376 | 0.586 | -0.0472 | 0.0824 | 1.25 | -0.533 | -0.353
CCTAGCAGGCCAGGGTCACTCTAGCATTTCGCTT | 2.58 | 2.69 | 2.31 | 0.701 | 2.88 | 2.56 | 0.876 | 1.14
TCTGCTAGGTCGACGATGGTCAGCTAATCTGCTA | 0.457 | 0.664 | 0.829 | 0.128 | 0.321 | 0.669 | -0.884 | -0.845
ACTAGCTGGCCAAGGGTCACTCAAGATTAGTCCG | 3.54 | 3.78 | 3.54 | 0.138 | 3.9 | 2.48 | 0.0817 | 0.917
CCTACTGGGCCAAAAAAGTCATTGATGCCGATAA | -0.0259 | -0.155 | 0.0325 | -0.134 | -0.184 | -0.184 | -0.612 | -0.687
ATCTCTAGGTAAGACTCAGATCAGTGAAGAACGC | -0.0502 | 0.253 | 0.295 | 0.0225 | 0.0293 | 0.242 | 0.333 | 0.414
ATCGAAAGGTCGAAGGCGAGTATACCCACCCGAA | 2.23 | 3.79 | 3.68 | 0.777 | 3.64 | 1.75 | -0.359 | 0.879
CGAACTAGGTCATCCAGGACATTGAATACATTGA | 3.11 | 3.95 | 4.63 | 2.66 | 2.95 | 3.87 | 2.27 | 3.47

Sequence | PBM binding z-score [1] | PBM binding z-score [2] | PBM binding z-score [3] | PBM binding z-score [4] | PBM binding z-score [5] | PBM binding z-score [6] | PBM binding z-score [7] | PBM binding z-score [8]
GCTCGGAGGACAAGGCCAGAGCTTTGTCCGTAGA | 0.141 | -0.322 | -0.004 | -1.09 | -1.17 | 0.254 | -0.595 | -0.801
CCTTACGGGTCGAGGTTATAGCACGGGTGGTACG | 1.42 | 1.78 | 1.16 | -0.662 | 2.5 | 1.84 | 0.377 | 0.977
TTACCAGGGTGAAGGTCGTTGATCCCTCTGTAGA | 1.74 | 1.16 | 0.774 | -0.374 | 2.14 | 1.84 | 0.461 | 0.856
TCTCCGAGGACACGAAGGTCAGAGCTTTCCAGAG | 3.51 | 3.46 | 4.49 | 0.665 | 2.02 | 3.74 | 2.44 | 1.76
ATCTCTAGTTAACAAGTTCAGTGAAAGAGAGGAC | 1.64 | 1.07 | 1.06 | 1.03 | 0.676 | 1.12 | 0.867 | 2.76
ATCTCTAGGTAACCAAGTTCAGAGAATGCCGAAC | 1.48 | 0.849 | 1.13 | 0.821 | 0.723 | 1.46 | 0.471 | 2.7
GCAGACAGGTGAAACGCAGGTAACTCATGGTGGC | 0.0324 | 0.941 | 0.44 | -0.582 | 0.943 | 1 | -0.808 | -0.818
GCTCGGAGGATAAGGTCAGAGCTTTGTCCGTAGA | 3.31 | 2.92 | 3.06 | 0.342 | 2.71 | 3.33 | 2.82 | 0.184
CTAACGAGGGCATGAGTTGATAGCAAATGCCGAT | 0.671 | 1.31 | 1.61 | 2.41 | 1.06 | 1.2 | 0.0031 | 1.43
CTCGAAAGGTCGGTCGAGGTGAGTATACGGATAA | 2.4 | 3.1 | 3.3 | 0.728 | 2.47 | 5.04 | 0.386 | 0.0425
TCTAGCAGCCCAGAGGGTCACTCAAGAGGTACGG | 2.38 | 2.16 | 1.8 | -0.186 | 2.23 | 1.63 | -0.455 | 0.294
CGTCCAAGGTCAAAGTCAGTGAAAGAGACTCGAA | 3.32 | 5.86 | 6.34 | 3.91 | 5.95 | 3.5 | 1.72 | 2.46
CCTGCTAGGTCATGGTCCGCTAATCTACAGTATG | 2.55 | 3.73 | 4.05 | 1.74 | 2.66 | 2.86 | 1.1 | 0.414
CCTATTAGTTGACCATAAGGGCACCCGAAGCTCG | 1.86 | 1.16 | 1.04 | 0.326 | 0.908 | 2.02 | 1.61 | 1.39
TCAAGTAGGTTACCAATGGGGCATTCAGCTTTCT | 1.04 | 1.42 | 0.77 | 1.45 | 0.978 | 0.342 | -0.498 | -0.25
GCGACTGGGGCATCAGCAGGTTCCCATAACTTAA | 0.194 | -0.00118 | -0.0802 | -0.281 | -0.0306 | -0.0535 | -0.272 | -0.434
AGAATGAGGTTACTAAGATCAGGGAATTGCGGTC | 1.12 | 1.25 | 1.15 | 1.43 | 1.98 | 2.28 | 0.919 | 0.836
CGTAGTTGGTCAAGGTCACACACGCTATAGGTAC | 4.23 | 4.34 | 4.9 | 2.14 | 4.06 | 4.05 | 3.89 | 2.45
ACAGACAGGTGAGTGAAGGTAACTCTGCTGGACG | 0.091 | 0.24 | 0.455 | -0.298 | 0.622 | 1.52 | -0.492 | -0.195

Sequence | PBM binding z-score [1] | PBM binding z-score [2] | PBM binding z-score [3] | PBM binding z-score [4] | PBM binding z-score [5] | PBM binding z-score [6] | PBM binding z-score [7] | PBM binding z-score [8]
CCTTACGGGTCACGAGGTTATAGGACGACGAGCG | 3.83 | 6.08 | 5.52 | 1.46 | 7.19 | 3.68 | 1.02 | 1.85
CGAACTAGGTCATTGACAGGATAGTGAATAGTAA | 2.38 | 3.62 | 3.86 | 2.34 | 2.55 | 2.57 | 0.521 | 0.957
CCTTACGGGTCACGCGGTTATAGCACGACGAGCG | 3.87 | 5.86 | 5.88 | 1.3 | 6.68 | 3.17 | 0.416 | 1.19
GGAACGAGGCCATTCGAGTTGATAGCATGGCGAT | -0.135 | 0.361 | 0.706 | 2.13 | -0.125 | 2.23 | -0.443 | 1.7
TCGAGTGGGTTAGTCGGGGCATTCAGCCAACATA | 0.697 | -0.203 | -0.276 | 0.51 | -0.199 | 1.18 | 0.456 | 0.85
TTACCAAGGTGAAAGATCGTTGATGCACGCCTTG | 0.0757 | 0.744 | 0.398 | -0.161 | 1.06 | 1.42 | 0.109 | -0.339
ACTCGGAGCACAAAGGTCAGAGCTACGCCAGTGA | 4.45 | 5.16 | 5.11 | 0.345 | 4.98 | 2.63 | -0.28 | 0.477
CCTTACGGGTCACTCCAGGGTATAGCATCGGAGT | 2.55 | 4.23 | 4.17 | 0.964 | 4.2 | 4.35 | -0.222 | 0.88
CGAAGTAGGTCATTGACAGGACAGTGAATAGTAA | 2.74 | 4.83 | 4.36 | 2.27 | 2.94 | 2.64 | 0.373 | 1.07
CCTTACGGGTCACTACAGGTTATAGCATCGGAGT | 3.27 | 4.6 | 4.47 | 1.7 | 4.64 | 4.19 | -0.0959 | 1.31
TCTATTAGTTGATTAGCGCAACCGAAACAGCGGA | -0.343 | 0.177 | -0.0626 | 1.29 | 0.499 | 0.0464 | 0.16 | 0.523
ATCTCTAGGTAAAGACAGTTCAGTGAATGCAAAT | 0.886 | 0.452 | 0.798 | 0.247 | 0.363 | 1.05 | 0.425 | 1.14
TCTTATAGATCAACAGGAGGTTAAGAAAGATCGA | 0.606 | 1.45 | 0.65 | 1.06 | 1.47 | 1.05 | -0.19 | -0.0267
TCATATAGGTAAACAGGTGCAAGTCCGTAAGTTA | 0.278 | 0.453 | 0.0324 | 1.32 | 1.27 | 0.672 | 0.416 | 1.14
CCTTACGTGTCACGAGGTTATAGCACGACGAGCG | 1.49 | 2.24 | 1.64 | 0.866 | 2.06 | 1.96 | 0.982 | 1.01
CTCGTAAGGTCGGTTGAGGTGAGTATACGGATAA | 1.99 | 1.89 | 2.09 | 1.26 | 1.44 | 5.11 | 2.39 | 0.937
ATATGTAGGTTATCGGGTCATTCAATTTGCGCAT | 3.35 | 3.52 | 2.68 | 1.57 | 3.4 | 3.59 | 2.86 | 2.76
CGTCCAAGGTCAATGTCAGTGAAAGAGACTCGAA | 3.64 | 5.4 | 5.96 | 3.62 | 4.79 | 3.57 | 1.84 | 2.02
TCATATAGGTAAACAGGTGAATGTCCGTAAGTTA | 0.605 | 0.347 | 0.272 | 1.27 | 1.03 | 0.567 | 0.511 | 0.283
